This is an account of results in the supplement of paper PMC12494721.

Where a name gives a salt, the structure may show the parent alone.

Common to all, as to conditions: incubation time: 27 h, anaerobic, 37 °C
Assay [1] relates to Clostridium sporogenes DSM 1664. The assay can be described thus: growth (OD595) fold change vs plate DMSO controls (fold change (ratio)); higher = more growth. The gist of the method:
(§1)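 Each value is the mean of 2 biological replicates, and fold changes above 1.5 were set to NA. The underlying readings were taken at 595 nm from shaken anaerobic mGAM cultures in 96-well plates after 27 h at 37 °C. They were blank-subtracted, corrected for compound background using 20 µM compound solutions in water, and converted to OD with a calibration factor of 5. Growth is the fold change relative to the median of the plate DMSO controls.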

Assay [2] has as its system Escherichia coli IAI1. Described as above. The gist of the method:
as §1

Assay [3] deals with Klebsiella aerogenes DSM 30053. Described as above. The procedure, abridged:
as §1

The test system of assay [4] is Ruminococcus gnavus DSM 108212. The assay is described as above. The gist of the method:
as §1

Assay [5] concerns Klebsiella aerogenes DSM 30053. The experiment in a line: fold change of Histamine concentration vs plate DMSO controls (fold change (ratio)); higher = more amine produced, active = hit call of the paper (significant change in both replicates, either direction). The gist of the method: (§2)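 Amines were quantified by LC–triple-quadrupole MS in dynamic MRM mode against external calibration curves, with drift correction within each batch. The samples were whole anaerobic mGAM cultures of four gut bacterial strains, grown for 27 h at 37 °C in 80 µL wells and extracted with cold acetonitrile/methanol with 0.1% formic acid, then centrifuged. Values are reported as fold change over DMSO controls on the same plate. The mean of 2 biological replicates is given.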

In assay [6] the test system is Clostridium sporogenes DSM 1664. The experiment in a line: fold change of Tryptamine concentration vs plate DMSO controls (fold change (ratio)); higher = more amine produced, active = hit call of the paper (significant change in both replicates, either direction). The gist of the method: as §2
Assay [7] relates to Ruminococcus gnavus DSM 108212. Described as above. The gist of the method: as §2
In assay [8] the test system is Escherichia coli IAI1. The assay can be described thus: fold change of Putrescine concentration vs plate DMSO controls (fold change (ratio)); higher = more amine produced, active = hit call of the paper (significant change in both replicates, either direction). The procedure, abridged: as §2
In assay [9] the test system is Klebsiella aerogenes DSM 30053. The assay is described as above. The procedure, abridged:
as §2

The subject of assay [10] is Escherichia coli IAI1. The experiment in a line: fold change of Cadaverine concentration vs plate DMSO controls (fold change (ratio)); higher = more amine produced, active = hit call of the paper (significant change in both replicates, either direction). The procedure, abridged:
as §2

The test system of assay [11] is Klebsiella aerogenes DSM 30053. The assay is described as above. The procedure, abridged:
as §2

Assay [12] has as its system Ruminococcus gnavus DSM 108212. The assay can be described thus: fold change of 2-Phenylethylamine concentration vs plate DMSO controls (fold change (ratio)); higher = more amine produced, active = hit call of the paper (significant change in both replicates, either direction). The gist of the method:
as §2

For the molecule `OCCN1C[C@H](O)[C@@H](O)[C@H](O)[C@H]1CO` [Miglitol] (20 µM), the growth in assay [1] was determined as 1.09; with Escherichia coli IAI1 [2], 1.01; in [3] it was 1.02; in assay [4] it was 1.05. Also, the “fold change of Histamine concentration” value in assay [5] was 1.02 (inactive). Further, the “fold change of Tryptamine concentration” value was 1 (inactive) in assay [6] and 1.02 (inactive) in assay [7]. Besides, the entries for the “fold change of Putrescine concentration” value (in the assay on Escherichia coli IAI1 [8]; in assay [9]) were 1 (inactive) and 1.01 (inactive), respectively. For the same molecule, the “fold change of Cadaverine concentration” value was 0.964 (inactive) in the assay with Escherichia coli IAI1 [10] and 1.01 (inactive) in assay [11]. In addition, the “fold change of 2-Phenylethylamine concentration” value in assay [12] was 1.03 (inactive).

On to `C[C@]12CCC(=O)C=C1CC[C@@H]1[C@@H]2[C@@H](O)C[C@@]2(C)[C@H]1CC[C@]2(O)C(=O)CO` [Hydrocortisone] (20 µM), for which the growth worked out at 0.958 in assay [1], 1.03 in the assay on Escherichia coli IAI1 [2], 0.985 in assay [3] and 1.03 in assay [4]. Besides, the “fold change of Histamine concentration” value in [5] was 1.04 (inactive). The figures for the “fold change of Tryptamine concentration” value in assay [6] and in assay [7] were 1.06 (inactive) and 1.01 (inactive), respectively. The “fold change of Putrescine concentration” value was 1.04 (inactive) in the assay on Escherichia coli IAI1 [8] and 1 (inactive) in assay [9]. In addition, the “fold change of Cadaverine concentration” value with Escherichia coli IAI1 [10] was 1.03 (inactive); in assay [11], 1 (inactive). For the same molecule, the “fold change of 2-Phenylethylamine concentration” value in assay [12] is 0.975 (inactive).

In the case of `COc1c(N2CCNC(C)C2)c(F)cc2c(=O)c(C(=O)O)cn(C3CC3)c12` (centres undefined) [Gatifloxacin] (20 µM), the growth is 0.0115 in [1], 0.0496 in the assay with Escherichia coli IAI1 [2], 0.235 in [3] and 0.0125 in [4]. In addition, the “fold change of Histamine concentration” value in [5] is 0.285 (active). The “fold change of Tryptamine concentration” value in [6] was 0.0452 (active); in assay [7], 0.226 (active). In addition, the “fold change of Putrescine concentration” value with Escherichia coli IAI1 [8] was 0.888 (inactive); in [9], 1.02 (inactive). For the same molecule, the “fold change of Cadaverine concentration” value is 0.264 (active) in the assay on Escherichia coli IAI1 [10] and 0.97 (inactive) in [11]. Also, the “fold change of 2-Phenylethylamine concentration” value in [12] is 0.226 (active).

For the molecule `C[C@H]1C[C@@H]2[C@H]([C@@H](O)C[C@@]3(C)[C@H]2CC[C@]3(O)C(=O)CO)[C@@]2(C)C=CC(=O)C=C12` [Methylprednisolone, 6-alpha] (20 µM), the growth in assay [1] was 0.939; with Escherichia coli IAI1 [2] it was 0.956; in assay [3], 1.01; in assay [4], 0.836. Besides, the “fold change of Histamine concentration” value in [5] is 0.992 (inactive). The “fold change of Tryptamine concentration” value in assay [6] was 1.03 (inactive); in assay [7], 1.01 (inactive). Besides, the “fold change of Putrescine concentration” value was 0.991 (inactive) with Escherichia coli IAI1 [8] and 1.05 (inactive) in assay [9]. Moreover, the “fold change of Cadaverine concentration” value in the assay on Escherichia coli IAI1 [10] was 1.03 (inactive); in assay [11] it was 1.04 (inactive). The “fold change of 2-Phenylethylamine concentration” value in assay [12] was 1.03 (inactive).

Consider `OCCOCCN1CCN(C2=Nc3ccccc3Sc3ccccc32)CC1` [Quetiapine hemifumarate] (20 µM), for which the growth was found to be 0.966 in assay [1], 1.13 in the assay with Escherichia coli IAI1 [2], 1.07 in [3] and 0.982 in [4]. Besides, the “fold change of Histamine concentration” value in assay [5] is 0.894 (inactive). For the same molecule, the “fold change of Tryptamine concentration” value is 1 (inactive) in assay [6] and 1.01 (inactive) in assay [7]. For the same molecule, the entries for the “fold change of Putrescine concentration” value (with Escherichia coli IAI1 [8]; in assay [9]) were 1.09 (inactive) and 0.978 (inactive), respectively. Further, the “fold change of Cadaverine concentration” value in the assay with Escherichia coli IAI1 [10] was 0.892 (inactive); in [11], 1.03 (inactive). The “fold change of 2-Phenylethylamine concentration” value in assay [12] was 0.991 (inactive).

In the case of `N=c1ccn2c(n1)O[C@H]1[C@H](O)[C@@H](CO)O[C@H]12` [Ancitabine hydrochloride] (20 µM), the growth in assay [1] was 1.2; with Escherichia coli IAI1 [2], 1.01; in assay [3], 0.999; in assay [4] it was 0.855. In assay [5], the “fold change of Histamine concentration” value is 1.06 (inactive). The “fold change of Tryptamine concentration” value was 0.98 (inactive) in assay [6] and 0.744 (active) in [7]. The results for the “fold change of Putrescine concentration” value (in the assay with Escherichia coli IAI1 [8]; in assay [9]) were 1.02 (inactive) and 0.991 (inactive), respectively. Besides, the “fold change of Cadaverine concentration” value in the assay with Escherichia coli IAI1 [10] was 1 (inactive); in assay [11], 0.992 (inactive). In [12], the “fold change of 2-Phenylethylamine concentration” value was 0.794 (inactive).

Regarding `CN1CCN2c3ncccc3Cc3ccccc3C2C1` (centres undefined) [Mirtazapine] (20 µM), the growth in assay [1] came out at 1.09; with Escherichia coli IAI1 [2], 1.01; in [3] it was 1; in assay [4] it was 1.11. Further, in [5], the “fold change of Histamine concentration” value was 0.963 (inactive). The “fold change of Tryptamine concentration” value was 1.12 (inactive) in assay [6] and 1.06 (inactive) in [7]. Further, the “fold change of Putrescine concentration” value in the assay on Escherichia coli IAI1 [8] was 0.964 (inactive); in assay [9], 0.983 (inactive). The “fold change of Cadaverine concentration” value is 0.984 (inactive) with Escherichia coli IAI1 [10] and 1.02 (inactive) in assay [11]. Further, the “fold change of 2-Phenylethylamine concentration” value in [12] is 1.04 (inactive).

Regarding `CC(=O)Nc1ccc(OC(=O)c2ccccc2O)cc1` [Acetaminosalol] (20 µM), the growth in assay [1] is 0.904; with Escherichia coli IAI1 [2], 0.977; in assay [3], 0.996; in assay [4] it was 0.994. Further, the “fold change of Histamine concentration” value in assay [5] was 0.933 (inactive). The “fold change of Tryptamine concentration” value in assay [6] was 1.06 (inactive); in assay [7], 0.928 (inactive). Besides, the “fold change of Putrescine concentration” value (in the assay on Escherichia coli IAI1 [8]; in assay [9]) was 1.01 (inactive) in each case. The “fold change of Cadaverine concentration” value in the assay on Escherichia coli IAI1 [10] was 1 (inactive); in assay [11] it was 0.999 (inactive). For the same molecule, in assay [12], the “fold change of 2-Phenylethylamine concentration” value is 0.917 (inactive).

As to `COC(=O)C1=C(C)NC(C)=C(C(=O)OCCN(C)Cc2ccccc2)C1c1cccc([N+](=O)[O-])c1` (centres undefined) [Nicardipine hydrochloride] (20 µM), the growth in assay [1] worked out at 1.11; in the assay on Escherichia coli IAI1 [2], 0.934; in [3], 1.01; in assay [4] it was 1.18. Further, in assay [5], the “fold change of Histamine concentration” value is 0.982 (inactive). Besides, the results for the “fold change of Tryptamine concentration” value in assay [6] and in [7] were 0.981 (inactive) and 0.915 (inactive), respectively. Further, the “fold change of Putrescine concentration” value in the assay on Escherichia coli IAI1 [8] was 1.04 (inactive); in assay [9], 0.999 (inactive). Also, the entries for the “fold change of Cadaverine concentration” value (in the assay with Escherichia coli IAI1 [10]; in assay [11]) were 0.995 (inactive) and 0.99 (inactive), respectively. Moreover, in [12], the “fold change of 2-Phenylethylamine concentration” value was 0.858 (inactive).

Consider `O=C1[C@H](CC[C@H](O)c2ccc(F)cc2)[C@@H](c2ccc(O)cc2)N1c1ccc(F)cc1` [Ezetimibe] (20 µM), for which the growth in assay [1] was determined as 1.3; in the assay with Escherichia coli IAI1 [2], 1.1; in [3] it was 1.02; in assay [4] it was 0.955. Also, the “fold change of Histamine concentration” value in assay [5] is 0.972 (inactive). Besides, the “fold change of Tryptamine concentration” value is 0.796 (inactive) in assay [6] and 0.858 (inactive) in assay [7]. The “fold change of Putrescine concentration” value is 1.02 (inactive) in the assay on Escherichia coli IAI1 [8] and 1 (inactive) in assay [9]. The “fold change of Cadaverine concentration” value in the assay with Escherichia coli IAI1 [10] was 0.987 (inactive); in assay [11], 0.992 (inactive). In [12], the “fold change of 2-Phenylethylamine concentration” value is 0.832 (inactive).

On to `CCOC(=O)OC(C)OC(=O)[C@@H]1N2C(=O)[C@@H](NC(=O)[C@H](N)c3ccccc3)[C@H]2SC1(C)C` (some centres undefined) [Bacampicillin hydrochloride] (20 µM), for which the growth in assay [1] turned out to be 0; with Escherichia coli IAI1 [2] it was 1.16; in assay [3], 1.46; in [4], 0.0946. Also, in [5], the “fold change of Histamine concentration” value is 1.02 (inactive). In addition, the figures for the “fold change of Tryptamine concentration” value in [6] and in assay [7] were 0.0203 (active) and 0.0343 (active), respectively. The “fold change of Putrescine concentration” value in the assay on Escherichia coli IAI1 [8] was 0.928 (inactive); in assay [9], 1.07 (inactive). The “fold change of Cadaverine concentration” value in the assay with Escherichia coli IAI1 [10] was 1.6 (active); in assay [11], 1.05 (inactive). Besides, in [12], the “fold change of 2-Phenylethylamine concentration” value is 0.0374 (active).

For the molecule `CCC(=O)[C@@]1(C)[C@H](C)C[C@H]2[C@@H]3CCC4=CC(=O)C=C[C@]4(C)[C@H]3[C@@H](O)C[C@@]21C` [Rimexolone] (20 µM), the growth in [1] was determined as 1.08; in the assay on Escherichia coli IAI1 [2], 0.953; in assay [3], 1.01; in assay [4], 1.07. The “fold change of Histamine concentration” value in assay [5] was 1.02 (inactive). Also, the entries for the “fold change of Tryptamine concentration” value in assay [6] and in [7] were 0.98 (inactive) and 1.05 (inactive), respectively. Moreover, the “fold change of Putrescine concentration” value is 0.983 (inactive) in the assay with Escherichia coli IAI1 [8] and 1 (inactive) in assay [9]. Also, the figures for the “fold change of Cadaverine concentration” value (with Escherichia coli IAI1 [10]; in assay [11]) were 1.01 (inactive) and 0.991 (inactive), respectively. Also, in assay [12], the “fold change of 2-Phenylethylamine concentration” value was 1.04 (inactive).
